# System: Plasmodium falciparum NF54 stage IV/V gametocytes
# Experiment: % inhibition of gametocyte viability (PrestoBlue); higher = more inhibition
# Conditions: 1 µM; 48 h
# Summary of the method: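 Stage IV/V NF54 gametocytes were exposed to compound at 1 or 5 µM for 48 h at 37 °C under stationary, hypoxic conditions, then read by PrestoBlue fluorescence at 612 nm. The percent inhibition of gametocyte viability was normalised to vehicle and kill controls from one run.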
row,Compound,% inhibition of gametocyte viability
1,N#Cc1cc([N+](=O)[O-])ccc1Oc1ccccc1Cl,55%
2,O=c1nc(N2CCN(CC3CCCCC3)CC2)sc2c([N+](=O)[O-])cc(C(F)(F)F)cc12,< 0%
3,[N-]=[N+]=N[C@H]1C[C@H](n2ccc(=O)[nH]c2=O)O[C@@H]1CO,6.88%
4,Cc1onc(-c2ccccc2Cl)c1C(=O)N[C@@H]1C(=O)N2[C@@H]1SC(C)(C)[C@@H]2C(=O)O,< 0%
5,O=C(c1ccccc1)N1CCN(c2ccccc2NC(=O)C(Cl)(Cl)Cl)CC1,< 0%
6,O=[N+]([O-])c1cn(Cc2nc(O)nc(O)c2Br)cn1,9.08%
7,CCc1nc2ccc(Cl)cn2c1C(=O)NCc1ccc(N2CCC(c3ccc(OC(F)(F)F)cc3)CC2)cc1,22%
8,Cc1ccc(C)c(OCCCCCCN2C[C@H](O)[C@@H](O)[C@H](O)[C@H]2CO)c1,< 0%
9,COc1cc(Cc2cc(N)nc(N)n2)cc(OC)c1OC,< 0%
10,O=C(Cn1cnc2ccccc2c1=O)Nc1ccccc1,27.9%
11,CC[C@H](NC(=O)[C@H](C)NC)C(=O)N1C[C@@H](O)C[C@H]1Cc1c(-c2[nH]c3cc(F)ccc3c2C[C@@H]2C[C@H](O)CN2C(=O)[C@H](CC)NC(=O)[C@H](C)NC)[nH]c2cc(F)ccc12,5.89%
12,O=C(N[C@H](CCS)C(=O)N[C@H](Cc1ccccc1)C(=O)O)c1cc2ccccc2[nH]1,< 0%
13,CCCCCCCc1[nH]c2ccccc2c(=O)c1O,< 0%
14,CN1CCN(Cc2ccc(-c3cnc4[nH]cc(-c5ccc6[nH]ccc6c5)c4c3)cc2)CC1,10%
15,CCc1oc2ccccc2c1C(=O)c1ccc(O)cc1,< 0%
16,C=CCc1cc(Cc2cnc(N)nc2N)cc(OC)c1O,12.8%
17,CC1(C)C[C@H]1C(=O)N/C(=C\CCCCSC[C@@H](N)C(=O)O)C(=O)O,25.1%
18,CCCCc1ccc(S(=O)(=O)Nc2cc(C)on2)cc1,18%
19,O=c1ccc2ncc(=O)n3c2n1CC3CN1CCC(NCc2cc3c(cn2)OCCC3)CC1 (stereo not drawn),< 0%
20,C=C[C@]1(C)C[C@@H](OC(=O)CS[C@@H]2C[C@H]3CC[C@@H](C2)N3C)[C@]2(C)[C@H](C)CC[C@]3(CCC(=O)[C@H]32)[C@@H](C)[C@@H]1O,< 0%
21,CN(C/C=C/C#CC(C)(C)C)Cc1cccc2ccccc12,< 0%
22,O=C(O)CCNC(=O)c1ccccc1,< 0%
23,Nc1nc(NC2Cc3ccc(F)cc3C2)nc(N2CCCCC2)n1 (stereo not drawn),28.3%
